We go through ten compounds from PubChem BioAssay (NCI).

Experiment in all cases: NCI-60 one-dose screen, 48 h (100 = growth as untreated, 0 = no growth, -100 = all killed)
One test relates to RPMI-8226 leukemia. Conditions: 10 µM.
The test system of a further test is OVCAR-8 ovarian. As to conditions: 10 µM.
For the next test, the system named is OVCAR-5 ovarian. Conditions: 10 µM.
Another test concerns OVCAR-4 ovarian. As to conditions: 10 µM.
A further test concerns SK-OV-3 ovarian. Conditions: 10 µM.
A further test has as its system IGROV1 ovarian. Conditions: 10 µM.
The test system of the next test is OVCAR-3 ovarian. Conditions: 10 µM.
In a further test the test system is NCI/ADR-RES ovarian. As to conditions: 10 µM.
Another test deals with T-47D breast. Conditions: 10 µM.
For a further test, the system named is BT-549 breast. As to conditions: 10 µM.
For the next test, the system named is MDA-MB-435 melanoma. Conditions: 10 µM.
The next test has as its system SW-620 colon. As to conditions: 10 µM.
A further test relates to MCF7 breast. As to conditions: 10 µM unless noted.
Another test deals with HCT-116 colon. As to conditions: 10 µM.
A further test relates to HCC-2998 colon. As to conditions: 10 µM.
The subject of another test is KM12 colon. Conditions: 10 µM.
The next test concerns HS 578T breast. As to conditions: 10 µM.

This is part of a sample that, as a whole, favours compounds with a hit. Of some 83,000 tested, about 20% had one in any assay.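 48-hour exposure, single concentration, 96-well plates; percent growth endpoint where 0 means no net growth. Active: below 10.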 Values without a mark were called inactive. The source made the active and inactive calls.

Regarding `COC(=O)c1cccc(Br)c1`, the growth in the test on RPMI-8226 leukemia is 106%; in the test on OVCAR-8 ovarian it was 112%; in the test with OVCAR-5 ovarian it was 88.8%; with OVCAR-4 ovarian it was 112%; in the test with SK-OV-3 ovarian, 118%; in the test with IGROV1 ovarian it was 116%. The growth in the test with OVCAR-3 ovarian is 121%; in the test with NCI/ADR-RES ovarian, 106%; in the test on T-47D breast, 111%; in the test with BT-549 breast, 107%; in the test on MDA-MB-435 melanoma, 94%; in the test on SW-620 colon, 114%. Further, the growth in the test on MCF7 breast is 116%; in the test with HCT-116 colon, 97.8%; with HCC-2998 colon it was 107%; in the test with KM12 colon, 112%.
For `COC(=O)C(C)Oc1ccc(OC#N)cc1` (stereo not given), the growth was 103% in the test on RPMI-8226 leukemia; 104% in the test on OVCAR-8 ovarian; 94.5% in the test with OVCAR-5 ovarian; 95.8% with OVCAR-4 ovarian; 103% in the test on SK-OV-3 ovarian; 105% with IGROV1 ovarian. In addition, the growth in the test with OVCAR-3 ovarian was 105%; with NCI/ADR-RES ovarian, 99.9%; in the test on MDA-MB-435 melanoma, 102%; in the test on SW-620 colon it was 95.6%; with MCF7 breast it was 98%; in the test on HCT-116 colon, 108%. In addition, the values for the growth in the test with HCC-2998 colon and in the test on KM12 colon were 105% and 99.8%, respectively.
Take `Cc1cc(NC(=O)CSCC(=O)O)no1`: the growth was 120% in the test with RPMI-8226 leukemia; 99.3% with OVCAR-8 ovarian; 99.6% in the test with OVCAR-5 ovarian; 107% in the test on OVCAR-4 ovarian; 99.3% in the test with SK-OV-3 ovarian; 114% in the test on IGROV1 ovarian. For the same compound, the growth in the test with OVCAR-3 ovarian was 123%; with HS 578T breast, 78%; in the test on NCI/ADR-RES ovarian, 107%; in the test on MDA-MB-435 melanoma it was 105%; in the test on SW-620 colon, 102%; with MCF7 breast, 91.9%. Moreover, the growth was 101% in the test on HCT-116 colon, 113% in the test with HCC-2998 colon and 107% with KM12 colon.
`Cc1ccc(C)n1-c1ccsc1C(=O)NNC(=O)CCl`: the growth was 84.4% in the test with RPMI-8226 leukemia; 106% in the test on OVCAR-8 ovarian; 111% in the test with OVCAR-5 ovarian; 93.5% in the test with OVCAR-4 ovarian; 95.2% with SK-OV-3 ovarian; 103% in the test with IGROV1 ovarian. Besides, the growth with OVCAR-3 ovarian was 93.2%; with HS 578T breast it was 92.7%; with NCI/ADR-RES ovarian, 98.5%; in the test with BT-549 breast it was 70.1%; in the test on SW-620 colon, 108%; in the test with MCF7 breast it was 78.4%. The growth with HCT-116 colon is 78%; in the test on HCC-2998 colon it was 116%; in the test on KM12 colon, 104%.
`CCCNC(=O)c1ccc(S(N)(=O)=O)cc1`: the growth is 96.9% in the test on RPMI-8226 leukemia; 122% in the test on OVCAR-8 ovarian; 89.7% in the test with OVCAR-5 ovarian; 84.3% with OVCAR-4 ovarian; 105% in the test on SK-OV-3 ovarian; 135% in the test with IGROV1 ovarian. Moreover, the growth was 113% with OVCAR-3 ovarian; 99.5% in the test on NCI/ADR-RES ovarian; 96% with T-47D breast; 120% in the test with BT-549 breast; 94.5% in the test on SW-620 colon; 95% with MCF7 breast. In addition, the growth in the test with HCT-116 colon is 96.4%; in the test on HCC-2998 colon, 100%; in the test with KM12 colon it was 106%.
For the compound `NCC(=O)CCC(=O)O`, the growth with RPMI-8226 leukemia was 118%; with OVCAR-8 ovarian, 104%; in the test on OVCAR-5 ovarian, 120%; with OVCAR-4 ovarian, 98%; with SK-OV-3 ovarian, 99.8%; in the test with IGROV1 ovarian it was 112%. For the same compound, the growth with OVCAR-3 ovarian is 111%; with NCI/ADR-RES ovarian it was 107%; with T-47D breast, 100%; in the test on BT-549 breast, 110%; with MDA-MB-435 melanoma it was 108%; with SW-620 colon, 108%. In addition, the values for the growth in the test on HCT-116 colon, in the test on HCC-2998 colon and with KM12 colon were 114%, 97.4% and 108%, respectively.
For the compound `c1csc(-c2cc(-c3cc(-c4cccs4)[nH]n3)n[nH]2)c1`, the growth was 94.6% in the test with RPMI-8226 leukemia; 104% in the test on OVCAR-8 ovarian; 104% in the test on OVCAR-5 ovarian; 101% with OVCAR-4 ovarian; 97% in the test with SK-OV-3 ovarian; 89.3% in the test with IGROV1 ovarian. Moreover, the growth in the test on OVCAR-3 ovarian is 118%; in the test on HS 578T breast, 74.6%; with NCI/ADR-RES ovarian it was 99.5%; with BT-549 breast, 90.7%; in the test with MDA-MB-435 melanoma, 114%; with SW-620 colon it was 104%. Also, the growth in the test with MCF7 breast was 75.5%; in the test with HCT-116 colon, 91.4%; with HCC-2998 colon, 111%; in the test with KM12 colon, 105%.
Consider `O=c1[nH]cc(Cl)cc1O`, for which the growth was 69.9% in the test on RPMI-8226 leukemia; 91% in the test on OVCAR-8 ovarian; 106% in the test on OVCAR-5 ovarian; 101% with OVCAR-4 ovarian; 101% in the test with SK-OV-3 ovarian; 91% with IGROV1 ovarian. Moreover, the growth with OVCAR-3 ovarian was 88.3%; in the test with HS 578T breast, 91%; in the test on T-47D breast, 70.5%; with BT-549 breast it was 90.6%; in the test with SW-620 colon, 98.6%; with MCF7 breast, 91.2%. Besides, the values for the growth in the test with HCT-116 colon, with HCC-2998 colon and in the test with KM12 colon were 94.3%, 96.9% and 57.7%, respectively.
Turning to `CCCCNC(=O)C(=O)NCCCC`, the growth is 106% in the test with RPMI-8226 leukemia; 105% in the test on OVCAR-8 ovarian; 113% in the test on OVCAR-5 ovarian; 108% with OVCAR-4 ovarian; 123% in the test on SK-OV-3 ovarian; 113% with IGROV1 ovarian. Moreover, the growth in the test with OVCAR-3 ovarian was 108%; in the test with HS 578T breast, 96.6%; in the test on NCI/ADR-RES ovarian, 104%; in the test with MDA-MB-435 melanoma, 104%; in the test with SW-620 colon, 104%; with MCF7 breast, 94.1%. Besides, the growth with HCT-116 colon was 104%; in the test on HCC-2998 colon, 114%; with KM12 colon, 102%.
As to `COc1ccccc1C1OC2=Nc3cc(C)c(C)cc3NC2C1=O` (stereo not given), the growth was 93.5% with RPMI-8226 leukemia; 69% in the test on OVCAR-8 ovarian; 62.1% in the test with OVCAR-5 ovarian; -14.2% (active) in the test with OVCAR-4 ovarian; 79.6% in the test with SK-OV-3 ovarian; 88.7% in the test with IGROV1 ovarian. Moreover, the growth in the test on OVCAR-3 ovarian is 22.4%; in the test with HS 578T breast, 39.9%; in the test with NCI/ADR-RES ovarian, 61.2%; with BT-549 breast, 88.6%; with SW-620 colon it was 73.9%; with MCF7 breast, 56.8%. The growth with HCT-116 colon was 39.2%; with HCC-2998 colon, 105%.
